Values without a mark were called inactive.
Test system: Mel-DCC-11
Assay: cell viability relative to DMSO control (fraction of DMSO control); higher = less cytotoxic, active = 0.5 or less
Conditions: 1 µM; 120 h
Summary of the method: (§1)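 A library of 315 approved anti-cancer drugs (TargetMol) was acoustically pre-spotted into 384-well plates and tested at 1 µM in duplicate for 120 h. Cells were added in 40 µl per well: NHEM-hTERT immortalized melanocytes at 2500/well, and patient-derived Mel-DCC-11 and its resistant subline Mel-DCC-11-R at 1500/well. The subline was tested both alone and with 8 µM of its selecting drug. Viability was read by ATPlite 1step luminescence, normalised to DMSO controls and averaged over duplicates.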

Q: For `O=c1cc[nH]c(=O)[nH]1` [Uracil], which cell viability is on record?
A: 0.996

Q: With `COc1ccc2[nH]cc(CCNC(C)=O)c2c1` [Melatonine] as the compound, how does the cell viability read?
A: 0.874

Q: With `CN(C)C/C=C/C(=O)Nc1cc2c(Nc3ccc(F)c(Cl)c3)ncnc2cc1O[C@H]1CCOC1` [Afatinib] as the compound, how does the cell viability read?
A: 0.77

Q: For `CCN1CCN(Cc2ccc(Nc3ncc(F)c(-c4cc(F)c5nc(C)n(C(C)C)c5c4)n3)nc2)CC1.CS(=O)(=O)O` [abemaciclib mesylate], which cell viability is on record?
A: 0.731

Q: `CS(=O)(=O)O.Cc1ccc(NC(=O)c2ccc(CN3CCN(C)CC3)cc2)cc1Nc1nccc(-c2cccnc2)n1` [Imatinib Mesylate] was tested. Which cell viability did it give?
A: 1.15

Q: For `S=c1nc[nH]c2nc[nH]c12` [Mercaptopurine], which cell viability is on record?
A: 0.611

Q: For `O=c1cc(O)c(Cl)c[nH]1` [Gimeracil], which cell viability is on record?
A: 1.14

Q: `CNNCc1ccc(C(=O)NC(C)C)cc1.Cl` [Procarbazine hydrochloride] was tested. Which cell viability did it give?
A: 1.18

Q: `CCOC(=O)[C@@H](N)Cc1ccc(-c2cc(O[C@H](c3ccc(Cl)cc3-n3ccc(C)n3)C(F)(F)F)nc(N)n2)cc1.O=C(O)CNC(=O)c1ccccc1` [Telotristat Etiprate] was tested. Which cell viability did it give?
A: 0.836

Q: `O=S(=O)([O-])CCS.[Na+]` [Mesna] was tested. Which cell viability did it give?
A: 1.18

Q: `O=C(NC(Cc1cc(=O)[nH]c2ccccc12)C(=O)O)c1ccc(Cl)cc1` (configuration not stated) [Rebamipide] was tested. Which cell viability did it give?
A: 1.15

Q: How did the cell viability turn out when `Nc1ccc(F)cc1NC(=O)c1ccc(CNC(=O)/C=C/c2cccnc2)cc1` [Chidamide] was run?
A: 1.27

Q: `O=c1[nH]c(=O)n([C@H]2C[C@H](O)[C@@H](CO)O2)cc1C(F)(F)F` [Trifluridine] was tested. Which cell viability did it give?
A: 1.7

Q: `C#CCC(Cc1cnc2nc(N)nc(N)c2n1)c1ccc(C(=O)N[C@@H](CCC(=O)O)C(=O)O)cc1` (some centres not stated) [Pralatrexate] was tested. Which cell viability did it give?
A: 1.03

Q: With `CC(=O)O.CC(C)C[C@H](NC(=O)[C@@H](COC(C)(C)C)NC(=O)[C@H](Cc1ccc(O)cc1)NC(=O)[C@H](CO)NC(=O)[C@H](Cc1c[nH]c2ccccc12)NC(=O)[C@H](Cc1cnc[nH]1)NC(=O)[C@@H]1CCC(=O)N1)C(=O)N[C@@H](CCCN=C(N)N)C(=O)N1CCC[C@H]1C(=O)NNC(N)=O` [Goserelin acetate] as the compound, how does the cell viability read?
A: 1.22

Q: `O=C(O)CCc1nc2ccccc2[nH]1` [Procodazole] was tested. Which cell viability did it give?
A: 1.38

Q: With `CS(=O)(=O)c1ccc(C(=O)Nc2ccc(Cl)c(-c3ccccn3)c2)c(Cl)c1` [Vismodegib] as the compound, how does the cell viability read?
A: 0.785

Q: `Oc1ccc(/C=C/c2cc(O)cc(O)c2)cc1` [Resveratrol] was tested. Which cell viability did it give?
A: 1.06

Q: For `Nc1nc(=O)c2c([nH]1)NC[C@H](CNc1ccc(C(=O)N[C@@H](CCC(=O)[O-])C(=O)[O-])cc1)N2C=O.[Ca+2]` [Calcium Levofolinate], which cell viability is on record?
A: 5.5

Q: With `C=CC(=O)N1CCC[C@@H](n2nc(-c3ccc(Oc4ccccc4)cc3)c3c(N)ncnc32)C1` [Ibrutinib] as the compound, how does the cell viability read?
A: 0.492 (active)

Q: For `COc1cccc2c1C(=O)c1c(O)c3c(c(O)c1C2=O)C[C@@](O)(C(C)=O)C[C@@H]3O[C@H]1C[C@H](N)[C@H](O)[C@H](C)O1.Cl` [Daunorubicin hydrochloride], which cell viability is on record?
A: 0.0325 (active)

Q: With `COc1ccc2cc1Oc1ccc(cc1)C[C@H]1c3cc(c(OC)cc3CCN1C)Oc1c(OC)c(OC)cc3c1[C@H](C2)N(C)CC3` [Tetrandrine] as the compound, how does the cell viability read?
A: 0.653

Q: `C1=C/COCc2cc(ccc2OCCN2CCCC2)Nc2nccc(n2)-c2cccc(c2)COC/1` [Pacritinib] was tested. Which cell viability did it give?
A: 1.2

Q: With `CC(C)Cn1cnc2c(N)nc3ccccc3c21` [Imiquimod] as the compound, how does the cell viability read?
A: 0.985

Q: With `c1cn2cc(-c3ccc4cn[nH]c4c3)nc(Nc3ccc(N4CCOCC4)cc3)c2n1` [Entospletinib] as the compound, how does the cell viability read?
A: 0.988

Q: Which cell viability does the source give for `CC[C@H](Nc1ncnc2[nH]cnc12)c1nc2cccc(F)c2c(=O)n1-c1ccccc1` [Idelalisib] here?
A: 0.978

Test system: NHEM-hTERT
Assay: as above
Conditions: 1 µM; 120 h
Summary of the method: as §1

Q: How did the cell viability turn out when `CC(=O)O[C@]1(C(C)=O)CC[C@H]2[C@@H]3CCC4=CC(=O)CCC4=C3[C@@H](c3ccc(N(C)C)cc3)C[C@@]21C` [Ulipristal acetate] was run?
A: 0.967

Q: With `CCN1CCN(Cc2ccc(Nc3ncc(F)c(-c4cc(F)c5nc(C)n(C(C)C)c5c4)n3)nc2)CC1` [Abemaciclib] as the compound, how does the cell viability read?
A: 0.921

Q: Which cell viability does the source give for `Nc1nc(F)nc2c1ncn2[C@@H]1O[C@H](COP(=O)(O)O)[C@@H](O)[C@@H]1O` [Fludarabine Phosphate] here?
A: 1.2

Q: `N.N.O=C([O-])C[O-].[Pt+2]` [Nedaplatin] was tested. Which cell viability did it give?
A: 1.08

Q: Which cell viability does the source give for `O=c1cc(-c2ccc(O)cc2)oc2cc(O)cc(O)c12` [Apigenin] here?
A: 1.09

Q: `C[C@@H]1O[C@@H](OC[C@H]2O[C@@H](Oc3c(-c4ccc(O)c(O)c4)oc4cc(O)cc(O)c4c3=O)[C@H](O)[C@@H](O)[C@@H]2O)[C@H](O)[C@H](O)[C@H]1O` [Rutin] was tested. Which cell viability did it give?
A: 1.09

Q: How did the cell viability turn out when `O=C(O)C1CSCN1` (configuration not stated) [Thioproline] was run?
A: 1.17

Q: With `CC(C)CN(C[C@@H](O)[C@H](Cc1ccccc1)NC(=O)O[C@H]1CCOC1)S(=O)(=O)c1ccc(N)cc1` [Amprenavir] as the compound, how does the cell viability read?
A: 0.952

Q: How did the cell viability turn out when `CN(CCOc1ccc(CC2SC(=O)NC2=O)cc1)c1ccccn1.O=C(O)/C=C\C(=O)O` (configuration not stated) [Rosiglitazone maleate] was run?
A: 1.06

Q: For `COc1cccc2c1C(=O)c1c(O)c3c(c(O)c1C2=O)C[C@@](O)(C(=O)CO)C[C@@H]3O[C@H]1C[C@H](N)[C@H](O[C@H]2CCCCO2)[C@H](C)O1` [Pirarubicin], which cell viability is on record?
A: 0.839

Q: With `O=c1cc[nH]c(=O)[nH]1` [Uracil] as the compound, how does the cell viability read?
A: 1.1

Q: `COc1ccc2[nH]cc(CCNC(C)=O)c2c1` [Melatonine] was tested. Which cell viability did it give?
A: 0.936

Q: Which cell viability does the source give for `CN(C)C/C=C/C(=O)Nc1cc2c(Nc3ccc(F)c(Cl)c3)ncnc2cc1O[C@H]1CCOC1` [Afatinib] here?
A: 1.01

Q: For `CCN1CCN(Cc2ccc(Nc3ncc(F)c(-c4cc(F)c5nc(C)n(C(C)C)c5c4)n3)nc2)CC1.CS(=O)(=O)O` [abemaciclib mesylate], which cell viability is on record?
A: 0.896

Q: How did the cell viability turn out when `CS(=O)(=O)O.Cc1ccc(NC(=O)c2ccc(CN3CCN(C)CC3)cc2)cc1Nc1nccc(-c2cccnc2)n1` [Imatinib Mesylate] was run?
A: 0.965

Q: How did the cell viability turn out when `S=c1nc[nH]c2nc[nH]c12` [Mercaptopurine] was run?
A: 1.07

Q: `O=c1cc(O)c(Cl)c[nH]1` [Gimeracil] was tested. Which cell viability did it give?
A: 0.996

Q: For `CNNCc1ccc(C(=O)NC(C)C)cc1.Cl` [Procarbazine hydrochloride], which cell viability is on record?
A: 1.13

Q: For `CCOC(=O)[C@@H](N)Cc1ccc(-c2cc(O[C@H](c3ccc(Cl)cc3-n3ccc(C)n3)C(F)(F)F)nc(N)n2)cc1.O=C(O)CNC(=O)c1ccccc1` [Telotristat Etiprate], which cell viability is on record?
A: 1.04

Q: With `O=S(=O)([O-])CCS.[Na+]` [Mesna] as the compound, how does the cell viability read?
A: 1.09

Q: `O=C(NC(Cc1cc(=O)[nH]c2ccccc12)C(=O)O)c1ccc(Cl)cc1` (configuration not stated) [Rebamipide] was tested. Which cell viability did it give?
A: 1

Q: Which cell viability does the source give for `Nc1ccc(F)cc1NC(=O)c1ccc(CNC(=O)/C=C/c2cccnc2)cc1` [Chidamide] here?
A: 0.668

Q: How did the cell viability turn out when `O=c1[nH]c(=O)n([C@H]2C[C@H](O)[C@@H](CO)O2)cc1C(F)(F)F` [Trifluridine] was run?
A: 1.12

Q: Which cell viability does the source give for `C#CCC(Cc1cnc2nc(N)nc(N)c2n1)c1ccc(C(=O)N[C@@H](CCC(=O)O)C(=O)O)cc1` (some centres not stated) [Pralatrexate] here?
A: 0.982

Q: How did the cell viability turn out when `CC(=O)O.CC(C)C[C@H](NC(=O)[C@@H](COC(C)(C)C)NC(=O)[C@H](Cc1ccc(O)cc1)NC(=O)[C@H](CO)NC(=O)[C@H](Cc1c[nH]c2ccccc12)NC(=O)[C@H](Cc1cnc[nH]1)NC(=O)[C@@H]1CCC(=O)N1)C(=O)N[C@@H](CCCN=C(N)N)C(=O)N1CCC[C@H]1C(=O)NNC(N)=O` [Goserelin acetate] was run?
A: 1.07

Q: `O=C(O)CCc1nc2ccccc2[nH]1` [Procodazole] was tested. Which cell viability did it give?
A: 1.02

Q: How did the cell viability turn out when `CS(=O)(=O)c1ccc(C(=O)Nc2ccc(Cl)c(-c3ccccn3)c2)c(Cl)c1` [Vismodegib] was run?
A: 0.961

Q: Which cell viability does the source give for `Oc1ccc(/C=C/c2cc(O)cc(O)c2)cc1` [Resveratrol] here?
A: 1

Q: With `Nc1nc(=O)c2c([nH]1)NC[C@H](CNc1ccc(C(=O)N[C@@H](CCC(=O)[O-])C(=O)[O-])cc1)N2C=O.[Ca+2]` [Calcium Levofolinate] as the compound, how does the cell viability read?
A: 1.02

Q: `C=CC(=O)N1CCC[C@@H](n2nc(-c3ccc(Oc4ccccc4)cc3)c3c(N)ncnc32)C1` [Ibrutinib] was tested. Which cell viability did it give?
A: 1.05

Q: With `COc1cccc2c1C(=O)c1c(O)c3c(c(O)c1C2=O)C[C@@](O)(C(C)=O)C[C@@H]3O[C@H]1C[C@H](N)[C@H](O)[C@H](C)O1.Cl` [Daunorubicin hydrochloride] as the compound, how does the cell viability read?
A: 0.363 (active)

Q: With `COc1ccc2cc1Oc1ccc(cc1)C[C@H]1c3cc(c(OC)cc3CCN1C)Oc1c(OC)c(OC)cc3c1[C@H](C2)N(C)CC3` [Tetrandrine] as the compound, how does the cell viability read?
A: 1.25

Q: For `C1=C/COCc2cc(ccc2OCCN2CCCC2)Nc2nccc(n2)-c2cccc(c2)COC/1` [Pacritinib], which cell viability is on record?
A: 1.04

Q: How did the cell viability turn out when `CC(C)Cn1cnc2c(N)nc3ccccc3c21` [Imiquimod] was run?
A: 1.31

Q: With `c1cn2cc(-c3ccc4cn[nH]c4c3)nc(Nc3ccc(N4CCOCC4)cc3)c2n1` [Entospletinib] as the compound, how does the cell viability read?
A: 0.558

Q: For `CC[C@H](Nc1ncnc2[nH]cnc12)c1nc2cccc(F)c2c(=O)n1-c1ccccc1` [Idelalisib], which cell viability is on record?
A: 0.983

Source: the supplement of paper PMC12808144
